Results reported in PubChem BioAssay (NCATS).
Results filed as inconclusive are left out. Activity calls are given as the source filed them. Unless noted, calls follow the shape of the dose curve; as a rule, active = well fitted inhibition curve with a large enough effect; inconclusive = small, poorly fitted or top-dose-only effect; inactive = flat fitted curve, though single readings scatter.

What was measured:
[1] = qHTS drug screen for cell cycle checkpoint inhibitors in PARPi-resistant BRCA-mutant ovarian cancer cell lines. (AID 1963452; calls by dose curve); settings: PEO1/OlaR viability, CellTiter-Glo luminescence, 96 h, stronger effect = lower value
Procedure, shortened: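 PEO1, PEO4 and PEO1/OlaR ovarian cancer cells, 600 per well, exposed 96 h at 37C to a dilution series. Viability read by CellTiter-Glo luminescence, normalized to DMSO and empty wells; activity summarized as Z-AUC.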

[2] = qHTS profiling for inhibitors of Plasmodium falciparum proliferation (AID 504749); also: nearly all actives have a fitted effect of over 60% in size; also: potency is read from the fitted curve at half-maximal effect;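 as to activity, negative = inhibition: 0% = DMSO vehicle and full inhibition = artemisinin control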; settings: P. falciparum in erythrocytes, SYBR Green DNA, 72 h
Procedure, shortened: (§1)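 SYBR Green fluorescence of parasite DNA, read after lysis and overnight dark incubation, measured growth over 72 h in erythrocyte culture at 0.3% parasitemia and 2.5% hematocrit. Data normalised to DMSO and 0.29 uM artemisinin, with plate-drift correction.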

3D7 = test: as above; settings: P. falciparum in erythrocytes, SYBR Green DNA, 72 h; series mostly up to 28.7 µM
Procedure, shortened: as §1

7G8 = test: as above; settings: P. falciparum in erythrocytes, SYBR Green DNA, 72 h; series mostly up to 28.7 µM
Procedure, shortened: as §1

AA1029 = test: as above; settings: P. falciparum in erythrocytes, SYBR Green DNA, 72 h; series mostly up to 28.7 µM
Procedure, shortened: as §1

AS120 = test: as above; settings: P. falciparum in erythrocytes, SYBR Green DNA, 72 h; series mostly up to 28.7 µM
Procedure, shortened: as §1

ATS189 = test: as above; settings: P. falciparum in erythrocytes, SYBR Green DNA, 72 h; series mostly up to 28.7 µM
Procedure, shortened: as §1

ATS95 = test: as above; settings: P. falciparum in erythrocytes, SYBR Green DNA, 72 h; series mostly up to 28.7 µM
Procedure, shortened: as §1

C2A = test: as above; settings: P. falciparum in erythrocytes, SYBR Green DNA, 72 h; series mostly up to 28.7 µM
Procedure, shortened: as §1

CP185 = test: as above; settings: P. falciparum in erythrocytes, SYBR Green DNA, 72 h; series mostly up to 28.7 µM
Procedure, shortened: as §1

CP191 = test: as above; settings: P. falciparum in erythrocytes, SYBR Green DNA, 72 h; series mostly up to 28.7 µM
Procedure, shortened: as §1

CP192 = test: as above; settings: P. falciparum in erythrocytes, SYBR Green DNA, 72 h; series mostly up to 28.7 µM
Procedure, shortened: as §1

CP194 = test: as above; settings: P. falciparum in erythrocytes, SYBR Green DNA, 72 h; series mostly up to 28.7 µM
Procedure, shortened: as §1

CP201 = test: as above; settings: P. falciparum in erythrocytes, SYBR Green DNA, 72 h; series mostly up to 28.7 µM
Procedure, shortened: as §1

CP203 = test: as above; settings: P. falciparum in erythrocytes, SYBR Green DNA, 72 h; series mostly up to 28.7 µM
Procedure, shortened: as §1

CP211 = test: as above; settings: P. falciparum in erythrocytes, SYBR Green DNA, 72 h; series mostly up to 28.7 µM
Procedure, shortened: as §1

[3] = qHTS for identification of novel therapeutic agents for treatment of microphthalmiaassociated transcription factor (MiT) renal cell carcinoma (RCC) (AID 1963991; calls by dose curve; also: potency is read from the fitted curve at half-maximal effect); settings: CellTiter-Glo, 48 h; for z-score: stronger effect = lower value
Procedure, shortened: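 Three TFE3-fusion RCC lines (UOK109, UOK124, UOK145), 500 cells/well in complete medium, were treated with MIPE 4.0 compounds for 48 hours at 37 C. Viability was by CellTiter-Glo luminescence, normalized to DMSO (100%) and empty wells (0%); curves fitted over 11 concentrations.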

[4] = measured here: PEO1 parental Z-AUC
[5] = at 28.7 µM (top of the series), parasite line A
[6] = at 28.7 µM (top of the series), parasite line B
[7] = TFE3-RCC UOK109 viability, measured here: UOK109 Z-AUC
[8] = TFE3-RCC viability, measured here: UOK124 Z-AUC
[9] = TFE3-RCC viability, measured here: UOK145 Z-AUC
[10] = at 12.8 µM (top of the series), parasite line A
[11] = at 12.8 µM (top of the series), parasite line B

CC(=O)N[C@@H](CS)C(=O)O
0.504: Z-AUC ([1]; measured here: PEO4 Z-AUC)
0.869: Z-AUC [1, 4]
inactive: Z-AUC [1] 0.621 | activity, negative = inhibition [2, 5] -3.7% | activity, negative = inhibition [2, 6] 16.4% | outcome (3D7) | Potency (7G8) | outcome (AA1029) | Potency (AS120) | Potency (ATS189) | outcome (ATS95) | outcome (C2A) | outcome (CP185) | Potency (CP191) | Potency (CP192) | Potency (CP194) | outcome (CP201) | outcome (CP203) | Potency (CP211)

NC[C@@H]1O[C@@H](O[C@H]2[C@@H](O)[C@H](O[C@@H]3[C@@H](O)[C@@H](N)C[C@H](N)[C@H]3O[C@H]3O[C@H](CN)[C@@H](O)[C@@H](O)[C@H]3N)O[C@H]2CO)[C@H](N)[C@@H](O)[C@@H]1O
1.63: z-score [3, 9]
1.35: z-score [3, 7]
0.643: z-score [3, 8]

C[C@]12CC[C@@H]3c4ccc(O)cc4CC[C@H]3[C@H]1C[C@@H](O)[C@H]2O
0.473: z-score [3, 8]
1.3: z-score [3, 7]
0.59: z-score [3, 9]

C=C1C(=O)OC2C=C(C)CCC=C(C)CCC12 (stereo unspecified)
0.459: z-score [3, 7]
0.643: z-score [3, 8]
0.399: z-score [3, 9]

COc1ccc(Cc2nccc3cc(OC)c(OC)cc23)cc1OC
-1.2: Z-AUC [1, 4]
0.243: Z-AUC ([1]; measured here: PEO4 Z-AUC)
inactive: Z-AUC [1] -1.7 | activity, negative = inhibition [2, 10] 0.631% | activity, negative = inhibition [2, 11] 6.88% | Potency (7G8) | outcome (AA1029) | Potency (AS120) | Potency (ATS189) | outcome (ATS95) | outcome (C2A) | outcome (CP185) | Potency (CP191) | Potency (CP192) | Potency (CP194) | outcome (CP201) | outcome (CP203) | Potency (CP211)

CC1=C(/C=C/C(C)=C/C=C/C(C)=C/C(=O)Nc2ccc(O)cc2)C(C)(C)CCC1
active: Potency ([2]; parasite line A) 11.2 µM | Potency ([2]; parasite line B) 10 µM | Potency (7G8) 8.91 µM | Potency (AS120) 10 µM | Potency (ATS189) 7.94 µM | Potency (CP191) 7.94 µM | Potency (CP192) 9.53 µM | Potency (CP194) 13.5 µM | Potency (CP211) 10.7 µM
0.121: Z-AUC ([1]; measured here: PEO4 Z-AUC)
inactive: Z-AUC [1] 0.685
0.437: Z-AUC [1, 4]

CCCCCN(C)CCC(O)(P(=O)(O)O)P(=O)(O)O
1.05: Z-AUC ([1]; measured here: PEO4 Z-AUC)
inactive: Z-AUC [1] 0.387 | activity, negative = inhibition [2, 5] 13.8% | activity, negative = inhibition [2, 6] 15.2% | outcome (3D7) | Potency (7G8) | outcome (AA1029) | Potency (AS120) | Potency (ATS189) | outcome (ATS95) | outcome (C2A) | outcome (CP185) | Potency (CP191) | Potency (CP192) | Potency (CP194) | outcome (CP201) | outcome (CP203) | Potency (CP211)
0.34: z-score [3, 7]
1.32: Z-AUC [1, 4]
0.128: z-score [3, 8]
0.245: z-score [3, 9]

O=C1c2ccccc2-[n+]2ccc3c([nH]c4ccccc43)c21
-1.7: z-score [3, 9]
-1.69: z-score [3, 7]
inactive: Z-AUC [1] -1.18
-1.75: Z-AUC [1, 4]
-2.04: z-score [3, 8]
-2.31: Z-AUC ([1]; measured here: PEO4 Z-AUC)
active: Potency ([3]; TFE3-RCC UOK109 viability, active = Z-AUC below -0.8 in all three lines) 1.66 µM

CCCCC1C(=O)N(c2ccccc2)N(c2ccccc2)C1=O
inactive: Potency (7G8) | outcome (CP203)

CC(=O)CCCCn1c(=O)c2c(ncn2C)n(C)c1=O
inactive: activity, negative = inhibition [2, 10] -2.51% | activity, negative = inhibition [2, 11] 2.9% | outcome (3D7) | Potency (7G8) | outcome (AA1029) | Potency (AS120) | Potency (ATS189) | outcome (ATS95) | outcome (C2A) | outcome (CP185) | Potency (CP191) | Potency (CP192) | Potency (CP194) | outcome (CP201) | outcome (CP203) | Potency (CP211)

CCN(CC)CCNC(=O)c1ccc(N)cc1
inactive: activity, negative = inhibition [2, 5] 6.98% | activity, negative = inhibition [2, 6] 5.88% | outcome (3D7) | Potency (7G8) | outcome (AA1029) | Potency (AS120) | Potency (ATS189) | outcome (ATS95) | outcome (C2A) | outcome (CP185) | Potency (CP191) | Potency (CP192) | Potency (CP194) | outcome (CP201) | outcome (CP203) | Potency (CP211)
